Assay in all cases: NCI-60 one-dose screen, 48 h (100 = growth as untreated, 0 = no growth, -100 = all killed)
The test system of assay [1] is NCI-H23 lung. The following applies: 10 µM unless noted.
The subject of assay [2] is NCI-H226 lung. The following applies: 10 µM unless noted.
The subject of assay [3] is NCI-H322M lung. The settings on record: 10 µM unless noted.
The test system of assay [4] is HOP-62 NSCLC. The settings on record: 10 µM unless noted.
The test system of assay [5] is HOP-92 NSCLC. The settings on record: 10 µM.
The subject of assay [6] is NCI-H522 lung. The following applies: 10 µM.
Assay [7] relates to A549/ATCC NSCLC. The following applies: 10 µM unless noted.
In assay [8] the test system is 786-0 renal. The following applies: 10 µM unless noted.
In assay [9] the test system is COLO 205 colon. The following applies: 10 µM unless noted.

The structures appear in SMILES notation. This is part of a sample that, as a whole, favours compounds with a hit. Of some 83,000 tested, about 20% had one in any assay.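 Percent growth is the endpoint: 0 to 100 indicates growth inhibition (40 means 60% inhibition), 0 means no net growth, and negative values indicate cell death.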 Values without a mark were called inactive. The source made the active and inactive calls. The calls were made as follows: active = growth percent below 10; inactive = the rest.

For `Cc1ncc(C(=O)Nc2ccc(CN3CCN(C)CC3)c(C(F)(F)F)c2)cc1C#Cc1cnc(NC2CC2)c2ncccc12`, the growth in assay [1] is -70.8% (active); in [2], 39.7%; in [3], -87.7% (active); in [4], 16.9%; in [5] it was 33.4%; in assay [6], -76.4% (active). In addition, the growth is -91.5% (active) in [7] and -85.2% (active) in [8].
`CSC1=Nc2c(c(C)c(-c3ccccc3)n2CCCCl)C2=NC(=O)CN12`: the growth in assay [1] is 77.6%; in assay [2], 79.3%; in [3], 82.1%; in [4], 64.3%; in assay [5] it was 64.7%; in [6] it was 55.8%. In addition, the growth was 74.1% in assay [7] and 77.9% in [8].
With `CC1=C(C)C[C@]2(C(=O)O[C@H]3CCCC[C@@H]32)[S@](=O)C1`, the growth in assay [1] was 97.9%; in assay [2] it was 109%; in [3], 106%; in assay [4], 106%; in assay [5], 105%; in assay [6], 82.9%. Moreover, the growth was 96.5% in assay [7], 102% in [8] and 108% in [9].
Consider `COC(=O)C1CC(=O)N(C(=O)Nc2ccc(Cl)cc2Cl)C1` (stereo not given), for which the growth in [1] is 98.8%; in assay [2] it was 94.6%; in assay [3], 108%; in assay [4], 85.5%; in assay [5] it was 83.1%; in assay [6], 80.3%. Besides, the growth in [7] was 96.3%; in assay [8] it was 92.4%.
For `CC(C)CSc1nc(-c2ccc(F)cc2)c(C#N)c(N2CCCCC2)n1`, the growth in [1] was 83.7%; in assay [2], 90.5%; in assay [3] it was 94%; in [4], 110%; in [5], 97.5%; in assay [6], 82.6%. Further, the results for the growth in assay [7] and in assay [8] were 86.6% and 90.8%, respectively.
Take `COc1cc2c(c(OC)c1OC)C(=O)CC(c1cccc(C(=O)Nc3cccc(Br)c3)c1)O2` (stereo not given): the growth in assay [1] is 97%; in assay [2] it was 85.1%; in assay [3] it was 81.5%; in assay [4], 86%; in assay [5], 55.3%; in [6], 51.7%. Moreover, the growth in assay [7] was 77.9%; in [8], 84%.
Take `CCCCCCCCCCN1CC2CCCCC2C1` (stereo not given): the growth in [1] was 82.2%; in assay [2] it was 76%; in assay [3] it was 99.7%; in [4] it was 69.4%; in [5], 56.4%; in [6] it was 67.1%. Besides, the figures for the growth in assay [7], in [8] and in [9] were 97.3%, 86.6% and 61%, respectively.
Turning to `CC(=O)C(CO)C(=O)Nc1ccccc1` (stereo not given), the growth in [1] is 103%; in [2], 96.9%; in assay [3] it was 85.9%; in assay [4], 93.3%; in assay [5], 96.6%; in assay [6], 82.3%. Also, the growth was 93.6% in assay [7] and 96.8% in assay [8].
Regarding `CC(C)(C)OC(=O)N1C/C(=C\c2ccccc2)C(=O)/C(=C/c2ccccc2)C1`, the growth was 103% in assay [1]; 81.6% in assay [2]; 92.6% in assay [3]; 96.4% in [4]; 69.4% in assay [5]; 72% in assay [6]. The growth in assay [7] was 92.7%; in assay [8], 81.6%.
With `Cc1ccc(C(=O)Nc2ccc(CN3CCN(C)CC3)c(C(F)(F)F)c2)cc1C#Cc1cncc2ncccc12`, the growth is -84.3% (active) in assay [1]; 5.51% (active) in assay [2]; -95.8% (active) in [3]; -11.7% (active) in assay [4]; -30.7% (active) in [5]; 2.81% (active) in assay [6]. Further, the growth in assay [7] is -82.1% (active); in [8], -70.5% (active).
Regarding `CCS(=O)(=O)N[C@@H]1O[C@H](COC(C)=O)C(OC(C)=O)[C@H](OC(C)=O)C1OC(C)=O` (stereo not given in full), the growth in assay [1] was 102%; in assay [2], 109%; in assay [3], 115%; in assay [4], 87.8%; in assay [5] it was 95.4%; in [6] it was 83.7%. Moreover, the figures for the growth in assay [7], in assay [8] and in assay [9] were 88.7%, 104% and 113%, respectively.
In the case of `CCCNC(=O)Oc1ccc(/C(=C(/C)Cc2ccc(OC)cc2)c2ccc(OCCN3CCCCC3)cc2)cc1`, the growth is 90.8% in [1]; 95.1% in assay [2]; 81.5% in assay [3]; 84.9% in assay [4]; 61% in [5]; 84.8% in assay [6]. Also, the growth was 84.4% in assay [7], 81.8% in [8] and 79% in assay [9].
For `O=C(Nc1cccc(Cn2c(=O)[nH]c3ccc(Oc4ncccn4)cc3c2=O)c1)c1cccc(F)c1`, the growth was 82.2% in assay [1]; 74.1% in [2]; 86.4% in assay [3]; 79% in assay [4]; 60.9% in [5]; 60.9% in [6]. In addition, the values for the growth in assay [7] and in [8] were 70.2% and 65.6%, respectively.
`COc1ccc(-c2nc(SCC(C)C)nc(Nc3ccc(C(=O)O)cc3)c2C#N)cc1`: the growth was 88.8% in [1]; 87.7% in assay [2]; 96.9% in [3]; 116% in assay [4]; 89% in [5]; 84.7% in assay [6]. In addition, the growth was 89% in [7] and 106% in [8].
Consider `O=C1C(Cl)=C(Nc2ccc(Nc3ccccc3)c(NC3=C(Cl)C(=O)c4ccccc4C3=O)c2)C(=O)c2ccccc21`, for which the growth in [1] is 88.4%; in assay [2], 98.8%; in [3], 57.3%; in [4], 59.8%; in assay [5], 45.3%; in assay [6], 14.9%. Further, the figures for the growth in assay [7], in assay [8] and in assay [9] were 92.7%, 78.3% and -15.6% (active), respectively.

The values above are taken from PubChem BioAssay (NCI).
